The nature of assay [1]: ATG_CRE_CIS: Attagene CIS-FACTORIAL HepG2 Assay for human cAMP Responsive Element (CRE) binding protein 3 (AID 2282926). Particulars: HepG2 CRE cis-reporter, Attagene multiplexed mRNA; actives raise or lower the signal. Summed up: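 Assay format: transient reporter transfection of HepG2, 24 h treatment, total RNA isolation with DNase I step. Reporter abundance read by fluorescence after PCR and capillary separation; DMSO-normalised gain or loss fitting.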

Assay [2] has as its target CCAAT/enhancer-binding protein beta (Homo sapiens) (UniProt P17676). The assay can be described thus: ATG_C_EBP_CIS: Attagene CIS-FACTORIAL HepG2 Assay for human CCAAT/Enhancer Binding Protein (C/EBP) beta (AID 2282927). Particulars: HepG2 Attagene cis-factorial transcription factor reporter; actives raise or lower the signal. Summed up:
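Endogenous C/EBPb-driven reporter transcripts measured in transfected human HepG2 cells at 24 h via RT-PCR and capillary electrophoresis of labelled fragments. Activity fitted in both directions relative to DMSO baseline.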

Assay [3] in a line: ATG_CMV_CIS: Attagene CIS-FACTORIAL HepG2 Assay for human CMV (Internal Marker) (AID 2282928).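 Note: endpoint acts as a background internal control marker rather than a target.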 The following applies: HepG2 CMV promoter reporter, transcription factor profiling; actives raise or lower the signal. An outline of the steps:
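24 h chemical treatment, HepG2 with transient multi-reporter transfection; RNA → oligo(dT) RT → PCR → 6-FAM extension → HpaI digest → CE fluorescence. Bidirectional fit, DMSO negative control.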

A short description of assay [4]: ATG_DR4_LXR_CIS: Attagene CIS-FACTORIAL HepG2 Assay for human Liver X Receptor (LXR), DR4 submotif (AID 2282929). Particulars: HepG2 Attagene DR4 cis-reporter, mRNA transcription; actives raise or lower the signal. An outline of the steps:
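HepG2 cells transiently transfected with cis-promoter-driven multiplexed reporter units (DR4 element) were dosed for 24 h. Reporter mRNA was quantified by RT-PCR, fluorescent primer extension, HpaI digestion and capillary electrophoresis; bidirectional fitting versus DMSO baseline.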

The target in assay [5] is Aryl hydrocarbon receptor (Homo sapiens) (UniProt P35869). The assay can be described thus: ATG_Ahr_CIS: Attagene CIS-FACTORIAL HepG2 Assay for human Aryl Hydrocarbon Receptor (Ahr) (AID 2282930). Particulars: HepG2 AhR cis-factorial reporter transcription; actives raise or lower the signal. An outline of the steps:
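Reporter mRNA levels, quantified by RT-PCR and fluorescent capillary electrophoresis, reflect endogenous AhR transcriptional activity in HepG2 cells carrying transfected cis-promoter reporter constructs. Readout at 24 h post-dose; gain or loss fitted against DMSO baseline.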

Assay [6] in a line: ATG_AP_1_CIS: Attagene CIS-FACTORIAL HepG2 Assay for human Activator Protein 1 (AP-1) (AID 2282931). The following applies: HepG2 Attagene cis-factorial AP-1 reporter mRNA; actives raise or lower the signal. Summed up:
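HepG2 cells transiently transfected with cis-element-driven multiplex reporter units; 24 h compound exposure. Reporter mRNA quantified by RT-PCR, FAM-labelled fragments resolved by capillary electrophoresis; bidirectional fit versus DMSO baseline.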

Assay [7] in a line: ATG_BRE_CIS: Attagene CIS-FACTORIAL HepG2 Assay for human Bone Morphogenetic Protein (BMP) Response Element (BRE) (AID 2282933). The following applies: HepG2 BMP response element reporter, Attagene transcription factor profiling; actives raise or lower the signal. Summed up:
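Read-out: reporter mRNA induction quantified by RT-PCR and capillary electrophoresis after 24 h chemical exposure of transfected HepG2 cells. Endogenous factor activity on the BMP response element; gain or loss fitted against DMSO baseline.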

Assay [8] concerns the target Retinoic acid receptor alpha (Homo sapiens) (UniProt P10276). Put plainly: ATG_DR5_RAR_CIS: Attagene CIS-FACTORIAL HepG2 Assay for human Retinoic Acid Receptor Alpha (RARE), DR5 submotif (AID 2282934).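 For AC50: reporter responds to endogenous RAR alpha beta and gamma in HepG2 not RARA alone.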 Particulars: HepG2 Attagene cis-factorial RARE DR5 reporter, mRNA; actives raise or lower the signal. An outline of the steps:
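Reporter transcripts from a DR5-regulated unit, measured via RT-PCR plus capillary electrophoresis, reflect endogenous RAR activity in transiently transfected human HepG2 liver cells. Exposure lasted 24 h; gain or loss of signal scored against DMSO.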

Assay [9] concerns the target Transcription factor E2F1 (Homo sapiens) (UniProt Q01094). Put plainly: ATG_E2F_CIS: Attagene CIS-FACTORIAL HepG2 Assay for human E2F Transcription Factor 1 (AID 2282935). Particulars: HepG2 Attagene cis-reporter, E2F reporter RNA transcripts; actives raise or lower the signal. An outline of the steps:
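Fluorescent RT-PCR products, digested with HpaI for 2 h at 37 C, are separated by capillary electrophoresis. Source RNA comes from transfected HepG2 cultures treated for 24 h.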

A short description of assay [10]: ATG_E_Box_CIS: Attagene CIS-FACTORIAL HepG2 Assay for human Enhancer Box (E-box) (AID 2282936). Particulars: HepG2 E-box cis-reporter transcription, actives raise or lower the signal. Summed up:
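Fluorescent reporter fragments separated by capillary electrophoresis gave the signal; mRNA came from HepG2 cells transfected with cis-element reporters and treated 24 h. Curves fitted bidirectionally relative to DMSO controls.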

Assay [11] can be described thus: ATG_M_61_CIS: Attagene CIS-FACTORIAL HepG2 Assay for M61 Transcription Factor (Internal Marker) (AID 2282937). Particulars: HepG2 Attagene CIS-FACTORIAL M61 internal marker reporter; actives raise or lower the signal. An outline of the steps:
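HepG2 cells transiently transfected with cis-element-driven multiple reporter transcription units, dosed for 24 h. Reporter mRNA measured by RT-PCR, 6-FAM primer-extension labelling, HpaI digestion and capillary electrophoresis; bidirectional fit versus DMSO baseline.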

A short description of assay [12]: ATG_EGR_CIS: Attagene CIS-FACTORIAL HepG2 Assay for human Early Growth Response 1 (EGR1) (AID 2282938). The following applies: HepG2 Attagene CIS-FACTORIAL EGR reporter mRNA; actives raise or lower the signal. Summed up: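 HepG2 cells transiently transfected with cis-promoter-driven multiplexed reporter transcription units; reporter mRNA measured 24 h after compound dosing by RT-PCR, 6-FAM primer extension, HpaI digestion and capillary electrophoresis. Bidirectional fit versus DMSO baseline.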

The nature of assay [13]: ATG_M_19_CIS: Attagene CIS-FACTORIAL HepG2 Assay for M19 Transcription Factor (Internal Marker) (AID 2282939). The following applies: HepG2 Attagene CIS-FACTORIAL M19 internal marker reporter; actives raise or lower the signal. An outline of the steps:
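Readout: fluorescent reporter-transcript fragments by capillary electrophoresis after RT-PCR. Human HepG2 liver cells carried transfected MRTU constructs reporting endogenous transcription-factor activity; exposure 24 h. Gain or loss of signal fitted relative to DMSO.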

Assay [14] in a line: ATG_ERE_CIS: Attagene CIS-FACTORIAL HepG2 Assay for Estrogen Response Element (ERE) (AID 2282940). The following applies: HepG2 ERE cis-reporter, Attagene RNA transcript; actives raise or lower the signal. Summed up: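 Readout: reporter mRNA induction by RT-PCR, FAM-labelled primer extension, HpaI digestion and capillary electrophoresis, 24 h after dosing transfected HepG2 cells. Endogenous transcription factors act on cis-element-regulated reporters. Gain or loss fitted against DMSO.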

Assay [15] can be described thus: ATG_Ets_CIS: Attagene CIS-FACTORIAL HepG2 Assay for human Erythroblast Transformation Specific (ETS) (AID 2282941). Particulars: HepG2 ETS cis-reporter transcription, actives raise or lower the signal. Summed up:
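Cis-regulated reporter mRNA induction in HepG2 (transient transfection), 24 h exposure, RT-PCR plus capillary electrophoresis detection; DMSO serves as negative control and baseline.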

Assay [16] deals with Hepatocyte nuclear factor 3-beta (Homo sapiens) (UniProt Q9Y261). The assay can be described thus: ATG_FoxA2_CIS: Attagene CIS-FACTORIAL HepG2 Assay for human Forkhead box A2 (FOXA2) (AID 2282942). The following applies: HepG2 cis-reporter transcription factor activity, 24 h; actives raise or lower the signal. Summed up: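 HepG2 cells transiently transfected with multiple cis-regulated reporter transcription units, dosed for 24 h. Reporter mRNA measured by RT-PCR, 6-FAM labelling, HpaI digestion and capillary electrophoresis; bidirectional fitting against DMSO baseline.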

The nature of assay [17]: ATG_FoxO_CIS: Attagene CIS-FACTORIAL HepG2 Assay for human Forkhead box O (FoxO) (AID 2282943). The following applies: HepG2 Attagene cis-reporter, FoxO element, mRNA; actives raise or lower the signal. An outline of the steps: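 Endogenous transcription factor activity read from multiplexed cis-promoter reporter transcripts in transiently transfected HepG2, 24 h after dosing. Reporter RNA measured via RT-PCR plus capillary electrophoresis of FAM-labeled products; gain or loss relative to DMSO.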

Assay [18] is described as follows: ATG_GATA_CIS: Attagene CIS-FACTORIAL HepG2 Assay for human GATA Binding Protein (AID 2282944). The following applies: HepG2 GATA cis-element reporter, Attagene multiplex mRNA; actives raise or lower the signal. An outline of the steps: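 Read-out: fluorescent reporter mRNA fragments resolved by capillary electrophoresis after RT-PCR. Human liver HepG2 cells carried transiently transfected cis-regulated reporter constructs; chemicals incubated 24 h; gain or loss of signal fitted relative to DMSO.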

Assay [19] is described as follows: ATG_GLI_CIS: Attagene CIS-FACTORIAL HepG2 Assay for human Zinc Finger Protein GLI1 (AID 2282945). The following applies: HepG2, Attagene cis-factorial reporter mRNA, GLI element; actives raise or lower the signal. An outline of the steps:
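Bidirectional curve fits relative to DMSO, using reporter mRNA levels from RT-PCR plus capillary electrophoresis. Cells were HepG2 transiently carrying cis-regulated reporter constructs, harvested 24 h after dosing.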

Assay [20] can be described thus: ATG_AP_2_CIS: Attagene CIS-FACTORIAL HepG2 Assay for human Activator Protein 2 (AP-2) (AID 2282932). The following applies: HepG2 AP-2 cis-reporter, Attagene transcription factor profiling; actives raise or lower the signal. An outline of the steps:
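Transiently transfected HepG2 cells are exposed to chemical for 24 h. Reporter transcripts are then measured as fluorescence following RT-PCR and capillary separation, and gain- or loss-of-signal is fitted relative to DMSO.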

Calls of active or inactive are those of the source. Rule for the calls: active = hit-call score of the fitted dose curve at least 0.9, where 1 is the maximum; inactive = score below 0.9.

Transcription factor E2F1 (Homo sapiens), sequence (Q01094 whole entry, looked up): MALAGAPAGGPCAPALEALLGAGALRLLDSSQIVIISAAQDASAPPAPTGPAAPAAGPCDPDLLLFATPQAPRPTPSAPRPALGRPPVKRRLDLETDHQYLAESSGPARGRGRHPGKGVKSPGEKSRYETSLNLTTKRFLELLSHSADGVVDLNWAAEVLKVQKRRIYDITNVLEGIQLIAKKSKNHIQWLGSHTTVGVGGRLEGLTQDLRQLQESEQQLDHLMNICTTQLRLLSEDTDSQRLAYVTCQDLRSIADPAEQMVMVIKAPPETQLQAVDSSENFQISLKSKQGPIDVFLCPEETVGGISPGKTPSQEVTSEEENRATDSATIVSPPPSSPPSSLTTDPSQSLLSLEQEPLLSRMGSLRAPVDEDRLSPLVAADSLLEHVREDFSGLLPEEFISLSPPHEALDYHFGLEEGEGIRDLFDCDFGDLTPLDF
CCAAT/enhancer-binding protein beta (Homo sapiens), sequence (P17676 whole entry, looked up, the tested form may be a part): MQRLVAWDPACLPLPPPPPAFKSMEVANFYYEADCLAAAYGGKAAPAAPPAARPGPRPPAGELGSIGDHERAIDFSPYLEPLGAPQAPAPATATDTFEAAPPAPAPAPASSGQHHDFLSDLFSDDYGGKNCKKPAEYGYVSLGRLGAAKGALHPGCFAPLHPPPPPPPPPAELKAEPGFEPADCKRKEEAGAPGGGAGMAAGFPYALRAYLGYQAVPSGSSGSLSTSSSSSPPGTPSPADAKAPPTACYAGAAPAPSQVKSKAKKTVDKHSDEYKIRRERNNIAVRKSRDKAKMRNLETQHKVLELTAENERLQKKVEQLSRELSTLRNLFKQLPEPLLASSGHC
Retinoic acid receptor alpha (Homo sapiens), sequence (P10276 whole entry, looked up): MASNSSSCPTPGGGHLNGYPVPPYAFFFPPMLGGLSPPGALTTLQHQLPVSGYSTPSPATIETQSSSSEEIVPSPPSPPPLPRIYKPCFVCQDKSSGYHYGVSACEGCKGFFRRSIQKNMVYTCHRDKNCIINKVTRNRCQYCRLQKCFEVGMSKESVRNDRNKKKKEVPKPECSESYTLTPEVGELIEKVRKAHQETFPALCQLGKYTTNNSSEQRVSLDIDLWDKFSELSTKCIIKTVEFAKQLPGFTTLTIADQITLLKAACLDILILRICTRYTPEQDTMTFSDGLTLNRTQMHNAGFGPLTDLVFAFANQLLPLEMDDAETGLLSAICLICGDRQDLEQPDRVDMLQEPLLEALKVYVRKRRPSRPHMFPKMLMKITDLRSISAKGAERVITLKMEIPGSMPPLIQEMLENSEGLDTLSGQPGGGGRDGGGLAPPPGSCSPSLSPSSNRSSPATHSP
Aryl hydrocarbon receptor (Homo sapiens), sequence (P35869 whole entry, looked up): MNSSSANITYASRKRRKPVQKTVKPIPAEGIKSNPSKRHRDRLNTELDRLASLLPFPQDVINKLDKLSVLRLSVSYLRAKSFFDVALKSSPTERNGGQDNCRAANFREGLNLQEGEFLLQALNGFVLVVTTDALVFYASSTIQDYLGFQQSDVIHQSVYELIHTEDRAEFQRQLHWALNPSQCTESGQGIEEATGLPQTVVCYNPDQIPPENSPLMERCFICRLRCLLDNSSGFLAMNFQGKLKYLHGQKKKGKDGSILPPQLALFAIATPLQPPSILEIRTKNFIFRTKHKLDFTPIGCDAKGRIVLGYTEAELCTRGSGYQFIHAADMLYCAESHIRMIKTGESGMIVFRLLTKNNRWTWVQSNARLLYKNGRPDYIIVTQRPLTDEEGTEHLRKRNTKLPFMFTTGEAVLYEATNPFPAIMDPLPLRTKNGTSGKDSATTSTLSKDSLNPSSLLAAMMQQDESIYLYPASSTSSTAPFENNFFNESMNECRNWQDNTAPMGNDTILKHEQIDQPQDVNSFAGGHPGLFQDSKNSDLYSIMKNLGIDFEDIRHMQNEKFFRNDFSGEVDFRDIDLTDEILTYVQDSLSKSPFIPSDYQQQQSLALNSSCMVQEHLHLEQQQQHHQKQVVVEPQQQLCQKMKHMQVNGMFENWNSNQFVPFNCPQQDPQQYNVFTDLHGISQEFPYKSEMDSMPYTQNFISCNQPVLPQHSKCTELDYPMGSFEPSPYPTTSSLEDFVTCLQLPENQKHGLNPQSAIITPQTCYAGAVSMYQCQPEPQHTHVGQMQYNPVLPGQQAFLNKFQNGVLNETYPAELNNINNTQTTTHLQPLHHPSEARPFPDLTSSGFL
Hepatocyte nuclear factor 3-beta (Homo sapiens), sequence (Q9Y261 whole entry, looked up): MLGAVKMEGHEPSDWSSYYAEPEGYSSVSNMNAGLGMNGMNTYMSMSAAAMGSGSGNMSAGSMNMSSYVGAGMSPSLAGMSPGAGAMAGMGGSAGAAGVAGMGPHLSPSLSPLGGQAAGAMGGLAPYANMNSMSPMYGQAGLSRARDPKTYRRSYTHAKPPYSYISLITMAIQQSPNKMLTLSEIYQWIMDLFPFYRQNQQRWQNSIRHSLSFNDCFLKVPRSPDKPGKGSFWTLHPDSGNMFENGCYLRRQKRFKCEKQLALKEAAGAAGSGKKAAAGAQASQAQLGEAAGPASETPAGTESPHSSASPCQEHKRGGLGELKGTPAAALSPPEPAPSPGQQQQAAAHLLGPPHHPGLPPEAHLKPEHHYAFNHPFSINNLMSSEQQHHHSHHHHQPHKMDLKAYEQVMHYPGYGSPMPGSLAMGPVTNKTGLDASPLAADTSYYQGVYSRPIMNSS

Regarding `Cc1c(C)c([N+](=O)[O-])c(C(C)(C)C)c([N+](=O)[O-])c1C`, the call in assay [1], in assay [2], in [3], in assay [4], in assay [5] and in assay [6] was inactive. The compound was called inactive in assay [7], in assay [9], in assay [10], in assay [11], in [12] and in [13]. In addition, the compound was called inactive in [14], in [15], in [16], in [17], in assay [18] and in assay [19]. Further, in [8], the AC50 (as a rule, the concentration at which the activity in the assay is half-maximal) was 5.92 µM (active).
For the compound `CC(C)c1ccc(C=O)cc1`, the call in assay [1], in assay [2], in [3], in assay [4], in assay [5] and in assay [6] was inactive. Further, the outcome in [20], in [9], in assay [10], in assay [11], in assay [12] and in assay [13] was inactive. Also, the call in [14], in [16], in assay [17], in assay [18] and in assay [19] was inactive.
`COC(=O)/C=C\C(=O)O`: the compound was called inactive in [1], in assay [2], in assay [3], in assay [4], in assay [6] and in [20]. For the same compound, the call in assay [7], in assay [8], in assay [9], in assay [11], in assay [13] and in assay [14] was inactive. Further, the outcome in [15], in [16], in [17], in assay [18] and in assay [19] was inactive.
Turning to `CC=CCO`, the result in assay [1], in assay [2], in assay [3], in assay [4], in assay [5] and in assay [6] was inactive. Moreover, the compound was classed as inactive in assay [7], in assay [8], in assay [9], in assay [10], in assay [11] and in assay [12]. For the same compound, the call in assay [13], in [14], in assay [16], in assay [17] and in [19] was inactive.
`CC(C)=CC1CC(C)CCO1` (stereo unspecified): the compound was called inactive in [1], in [2], in assay [3], in assay [4], in assay [5] and in assay [6]. Moreover, the compound was classed as inactive in assay [7], in assay [8], in assay [9], in assay [10], in [11] and in assay [12]. Also, the call in [13], in [14], in [15], in assay [16], in assay [17] and in [18] was inactive. For the same compound, the compound was classed as inactive in assay [19].
In the case of `CCCCCCCCCCCCCCCC[n+]1ccccc1`, the half-maximal activity concentration (AC50) in assay [1] is 0.873 µM (active); in [2], 0.852 µM (active); in [3], 33.4 µM (active); in assay [4] it was 8.64 µM (active); in assay [6], 20.4 µM (active); in assay [8], 7.8 µM (active). In addition, the concentration at half-maximal activity (AC50) in assay [15] was 9.08 µM (active); in assay [19], 60.1 µM (active). Moreover, the compound was called inactive in [5], in assay [7], in [9], in assay [11], in assay [12] and in assay [13]. The compound was classed as inactive in [14], in assay [16], in assay [17] and in assay [18].
`Nc1ccc2cc3ccccc3cc2c1`: the call in assay [1], in assay [2], in assay [3], in assay [4], in assay [6] and in assay [20] was inactive. In addition, the compound was called inactive in [7], in [8], in assay [9], in [10], in assay [11] and in [12]. In addition, the compound was classed as inactive in assay [13], in assay [15], in assay [16], in assay [17], in [18] and in [19]. For the same compound, the AC50 in assay [14] is 8.48 µM (active).
